This is part of a sample that, as a whole, favours compounds with a hit. Of some 83,000 tested, about 20% had one in any assay.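 Interpretation: 100, growth as untreated; towards 0, rising growth inhibition; 0, no net growth; 0 to -100, cell death. Compounds scoring below 10 were considered active.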 Unmarked numbers belong to inactive results. Active and inactive are the calls of the source.

The subject of the experiment is MDA-MB-468 breast. In words: NCI-60 one-dose screen, 48 h (100 = growth as untreated, 0 = no growth, -100 = all killed). The note with it: 10 µM unless noted.
For the compound `O=C(O)C(c1ccccc1)N1C(=O)CSC1=S` (stereo not given), the growth was 101%. Take `CN(C=O)c1ccccc1`: the growth was 87.3%.

Consider `COc1ccc(-c2cc(-c3ccc(N4CCOCC4)cc3)n3c(n2)nc2ccccc23)cc1OC`, for which the growth is 93.7%. The figure for `CN1CCCN(CCNc2nccc(-c3c(-c4cccc(O)c4)nc4sccn34)n2)S1(=O)=O` is 68.9%; for `COc1cc(C(=O)/C=C/c2c(C)n([O-])c3ccc(C)cc3[n+]2=O)cc(OC)c1OC` it is 30.3%. The same measure for `C[C@]12C=CC(=O)C=C1[C@@H](F)C[C@@H]1[C@@H]2[C@@H](O)C[C@@]2(C)[C@H]1CC[C@]2(O)C(=O)CO`: 123%; for `O=C1CNC(c2ccccc2)C(c2ccccc2)N1` (stereo not given): 93.1%. The same measure for `COc1cccc(C2C3=C(COC3=O)N(CCO)c3cc4c(cc32)OCO4)c1` (stereo not given): -36.3% (active). In the case of `CN(C)c1ccc(/C=N/Nc2nnc3n2N=C(c2ccc(Cl)cc2)CS3)cc1`, the growth is 104%. The same measure for `Cn1cccc1C(=O)C1C(c2cccc([N+](=O)[O-])c2)C2C3CCCCC3CN2C12C(=O)Nc1ccc(Cl)cc12` (stereo not given): 32%; for `O=C1Cc2cc(CCn3cncn3)c(Cl)cc2N1`: 35.1%. In the case of `C/C=C/C=C1\C[C@H]2CO[C@H](O2)C1=O`, the growth is 103%. Turning to `CCCCCCCCCCCC(=O)OC(C)C(=O)NCCCC` (stereo not given), the growth was 105%. The same measure for `O=S(=O)(Cc1ccccc1)c1nc2ccccc2s1`: 76.8%; for `N=c1c(C(=O)OCc2ccccc2)ncc(CCl)n1O`: 68.6%; for `C=CCN1C(=O)/C(=C/C(=O)OC)S/C1=N\NC(=O)c1cc2ccc1/C=C\c1ccc(cc1)/C=C\2`: 76.3%. The same measure for `Fc1ccc(Nc2nc3nonc3nc2Nc2ccc(I)cc2)cc1`: -14.7% (active). The same measure for `Cn1c(=O)n(C)c2cc(CNCCNc3ccnc4cc(Cl)ccc34)ccc21`: 59.4%. For the compound `c1ccc2c(NCCCN3CCN(CCCNc4c5ccccc5nc5ccccc45)CC3)c3ccccc3nc2c1`, the growth is -73.2% [100 µM] (active).

For `CCOC(=O)C1C(=O)OC2CCCCC21` (stereo not given), the growth is 110%.

Take `NC(=Nc1ccccc1)SCCCCSC(N)=Nc1ccccc1`: the growth was 82.6%.

Consider `O=C(Nc1ccc(-n2ccc3c(NC(=O)c4ccccc4)ncnc32)cc1)Nc1ccc(Cl)c(C(F)(F)F)c1`, for which the growth is -56.3% (active).

Take `COc1ccc2c(c1)N(Cc1ccc(Cl)cc1)CCC2N1CCCC1=O` (stereo not given): the growth was 42.3%. The same measure for `O=C(Nc1ccc(Oc2ccc(F)cc2)c(Cl)c1)c1cnccn1`: 31.8%. The figure for `COc1ccc2[nH]cc(C(c3ccc(Cl)cc3)N3CCCC3)c2c1` (stereo not given) is 84%; for `CCCC(c1nnnn1C1CCCCC1)N1CCN(C(=O)c2ccco2)CC1` (stereo not given) it is 15.2%.

For `Cc1noc(C)c1C(=O)OCc1coc2ccccc2c1=O`, the growth is 24.5%.

As to `COc1ccc(CNCCN2C(=O)c3ccc4c5c(ccc(c35)C2=O)C(=O)N(CCNCc2ccc(OC)cc2)C4=O)cc1`, the growth is -94.3% (active). The same measure for `O=C1c2c(c3c4cc(Br)ccc4[nH]c3c3ccc4ccccc4c23)C(=O)N1O`: 62.1%.

Turning to `COc1cc(C2CC(c3cc(OC)c(OCCCOc4ccc(-n5c(/C=C/c6ccccc6)nc6ccccc6c5=O)cc4)c(OC)c3)=NO2)cc(OC)c1OC` (stereo not given), the growth was 104%. The same measure for `CCCCCCCCCCCCCCCC[n+]1cccc(C#N)c1`: -27.5% (active); for `CC1(C)CC([P+](c2ccccc2)(c2ccccc2)c2ccccc2)=NN1`: -12.9% (active). The same measure for `CCS(=O)(=O)OCCO[C@H]1Cc2cc3ccc(=O)oc3cc2OC1(C)C`: 97.9%. The same measure for `CCn1cc(C(=O)O)c(=O)c2cc(F)c(N3CCN(CC(=O)Nc4ccc(S(=O)(=O)Nc5nccc(C)n5)cc4)C(C)C3)c(F)c21` (stereo not given): 96.4%; for `COc1cccc(N2CCN(C3=C(Cl)C(=O)c4ncccc4C3=O)CC2)c1`: -63.6% (active). Consider `CCCCCCNC(=O)Oc1ccc(/C(=C(/C)c2ccc(OC)cc2)c2ccc(OCCN3CCCC3)cc2)cc1`, for which the growth is 87.1%. The figure for `CN1CCc2c(sc3ncnc(N/N=C/c4ccc(Cl)c(Cl)c4)c23)C1` is -26.6% (active); for `Cc1cc(C(=O)Nc2sc3c(c2C(N)=O)CCC(=O)C3)ccc1OCCN1CCCCC1` it is 112%. On to `COCCNC(=O)c1ccc(-c2nc3ccc4[nH]ncc4c3c3c2CCCC3)cc1`, for which the growth is 4.81% (active). The figure for `O=[N+]([O-])c1ccc(N/N=C/c2cccc3ccccc23)nc1` is 77.2%.

(Values after PubChem BioAssay (NCI).)
